Compound activity from PubChem.
FUS suppressor – FUS proteinopathy suppression in yeast; Potency, µM (highest dose often 76.6 µM), usual class: activators; S. cerevisiae FUS-expressing, growth rescue, OD600, 24 h; AID 1347120; 390,000 compounds, 0.24% hits;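 further: plate controls were DMSO vehicle for no effect and reference control for full effect; nearly all actives have a fitted effect of over 55% in size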
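Galactose (2%) drives FUS expression in yeast precultured in raffinose; seeding density OD 0.005. Test compounds incubated 24hr at 30C and 99% humidity before absorbance at 600 nm was measured.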
TDP43 rescue – rescues yeast growth from TDP-43 toxicity; TDP-43 expressing yeast growth rescue, BacTiter-Glo, 24 h; Potency, µM (titrated, usually from 46.1 µM), without a hit: top-dose growth rescue (activation), hits mostly activators; 410,000 compounds, 1.8% hits; further: % of control where 0% means no effect; nearly all actives have a fitted effect of over 50% in size
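Growth rescue of TDP-43-toxic yeast measured as ATP luminescence (BacTiter-Glo). Cells grown to mid-log in raffinose, induced in galactose at OD600=0.02, exposed to compound 24 hr at 30 deg C.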
Abeta rescue – restores growth of yeast expressing A-beta42 peptide. Potency, µM (highest dose often 46.1 µM), actives largely listed as activators. 410,000 compounds, 0.063% hits. yeast expressing A-beta42, growth rescue, OD600, 48 h; response scale: 0% DMSO, 100% iron-clioquinol control; further: nearly all actives have a fitted effect of over 55% in size
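Growth rescue measured by 600 nm absorbance after 48 h yeast culture at 30 C with compound. Values normalized between DMSO and an equimolar ferric chloride plus clioquinol control.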
aSyn rescue – alpha-synuclein toxicity inhibition in yeast; Yeast expressing alpha-synuclein, growth rescue, BacTiter-Glo, 24 h; Potency, µM (doses to about 46.1 µM), for inactives: top-dose growth rescue (activation), actives largely listed as activators; 370,000 compounds, 0.14% hits; further: % of control where 0% means no effect; nearly all actives have a fitted effect of over 65% in size
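Rescue of yeast growth: cells expressing toxic alpha-synuclein, induced in galactose at OD600 0.02, incubated with compound 24 h at 30 C. ATP luminescence quantified growth; inhibitors of toxicity appear as activators.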
* = called active by the depositor; i = inactive; ? = inconclusive; . = no result given; [ ] = another dose, or the depositor's remark. Shown are actives, neighbours in structure and some others; about 2.1% of the full set was active somewhere. The call rests on the fitted dose curve; in most records, active means well fitted curve in the direction sought with a large enough effect; inconclusive means small, poorly fitted or top-dose-only effect, or another doubt; inactive means no such curve, though single readings can be large; an effect the other way counts as inactive or inconclusive. Potency means the concentration at half of the fitted maximal effect.

SMILES | FUS suppressor | TDP43 rescue | Abeta rescue | aSyn rescue
CCOC(=O)C(=CNc1ccc(Cl)cn1)C(=O)OCC | i | 11µM* | i | 2%
COc1cccc(C(C)(O)c2nc(-c3ccc(C)c(C)c3)cs2)c1 (configuration not stated) | i | 14µM* | i | -14%
C(=C\c1c[nH]c2ccccc12)/c1ccc2ccccc2n1 | . | . | . | 12%
CCSc1nc2sc3c(c2c(=O)[nH]1)CCCC3 | i | 7% | i | 2%
CSc1nc(N2CCN(c3ccccc3Cl)CC2)c2ccccc2n1 | i | 13µM* | i | -9%
COc1ccc(CC(=O)O/N=C(\N)Cc2ccc(OC)cc2)cc1 | i | 11µM* | i | -8%
Cc1cccc(-n2nnnc2S(C)(=O)=O)c1 | i | 18µM* | i | .
COc1ccc(-c2csc3ncnc(N4CCN(c5ccccc5)CC4)c23)cc1 | i | 11µM* | i | 15%
CC(C)c1ccc(Nc2n[nH]c(=S)s2)cc1 | i | 14µM* | i | -1%
C[C@@H]1CN([C@H](C)CO)C(=O)c2cc(NC(=O)Nc3ccc(C(F)(F)F)cc3)ccc2O[C@H]1CN(C)S(=O)(=O)c1cccs1 | 10µM* | 15% | i | 0%
Cc1ccc(-c2nc(-c3cccnc3)sc2CC(=O)O)cc1 | i | 10% | i | 6%
CCc1ccccc1S(=O)(=O)Cc1ccc(C(=O)NCCc2ccc(Cl)cc2)o1 | ? | 35µM* | i | .
CN(C(=O)c1ccc(Oc2ccc([N+](=O)[O-])cc2)cc1)C1CCCCC1 | ? | 20µM* | i | -13%
CC(Oc1ccccc1)C(=O)Nc1nc(-c2ccccn2)cs1 (configuration not stated) | i | ? | ? | 22µM*
Cc1cc(=O)oc2cc(O)ccc12 | i | 12% | i | -8%
Cc1nc(C)c(-c2ccc(SCc3ccccc3C)nn2)s1 | i | 16µM* | i | 1%
COc1ccc(CCC(=O)NC2CC(=O)N(c3ccc(C)c(C)c3)C2)cc1 (configuration not stated) | i | 10% | i | .
COc1cccc(C2C=C(c3ccccc3)Nc3c(C(=O)Nc4ccccc4)cnn32)c1OC (configuration not stated) | i | 1% | i | .
Nn1c(SCC(=O)Nc2cccc3ccccc23)nnc1-c1cc(-c2ccc(Cl)cc2)n[nH]1 | i | . | . | .
FC(F)(F)c1nc(Sc2ncccc2C(F)(F)F)n[nH]1 | i | 13µM* | i | -12%
CCCSc1ncc(Cl)c(C(=O)Nc2ccc(S(=O)(=O)N3CCCCC3C)cc2)n1 (configuration not stated) | i | 5% | i | .
CCCCNS(=O)(=O)CC1NCc2ccc(C)cc21 (configuration not stated) | i | . | . | .
Cc1ccccc1N1CCN(S(=O)(=O)c2ccc3c(c2)oc(=O)n3C)CC1 | i | . | . | .
CN(C)S(=O)(=O)Oc1ccc(C(=O)Nc2cccc(Cl)c2)cc1 | i | -11% | i | -4%
COc1ccc(-c2ccccc2)cc1NCc1ccccc1C | i | 21% | i | -15%
SMILES | FUS suppressor | TDP43 rescue | Abeta rescue | aSyn rescue
COc1ccccc1[C@H]1C(c2cccc(Cl)c2)=NN(c2ccccc2)[C@@H]1CO | ? | 20µM* | i | -1%
COc1ccc(-c2csc(-c3cccnc3)n2)cc1C | i | 16µM* | i | 15%
Cn1nnc2c(N3CCN(Cc4ccccc4)CC3)ncnc21 | . | . | . | -2%
COc1cccc(N2CCN(C(=O)c3cnn(-c4ccc(C)cc4C)c3C3CCN(C(=O)OC(C)(C)C)CC3)CC2)c1 | i | 15% | i | .
COC(=O)c1cc(-c2ccc(-c3ccccc3)c(F)c2)c(=O)n2c1CCC2 | i | . | . | .
Cc1ccc(CSc2nnc(CCCCCNC(=O)OC(C)(C)C)o2)cc1 | ? | 4% | i | 11%
CCc1n[nH]c(=S)n1N=C1CCC(C)CC1 (configuration not stated) | i | 3.5µM* | i | -10%
CC(=O)c1ccc(NCCCN2CCC(C(O)(c3ccccc3)c3ccccc3)CC2)cc1 | i | . | . | .
N/C(=N\OC(=O)CCC1CCCC1)c1cccc([N+](=O)[O-])c1 | i | 20µM* | i | -17%
COc1ccccc1NC(=O)Cn1nnc(-c2ccccc2NC(=O)c2cc3ccccc3oc2=O)n1 | 25µM* | -9% | i | -4%
CCOC(=O)[C@]12CCCC=C1N(CCCOC)C(=O)[C@@H]2CC(=O)NCc1cccc(C(F)(F)F)c1 | i | . | . | .
CCCC1CCC2(CC1)CCC2OC(=O)Nc1ccc(C)cc1 (configuration not stated) | i | . | . | .
CCC(C)Nc1nc(C)nc2c1nnn2Cc1ccccc1 (configuration not stated) | i | . | . | .
COCc1cn(-c2ccc3c(c2)[C@@]2(CC(=O)N(C)C2c2ccccc2)C(=O)N3CC(C)C)nn1 (some centres not stated) | i | . | . | .
CCn1c(/C(C#N)=N/O)nc2ccccc21 | i | 18% | i | -7%
O=C(c1ccccc1Cl)c1c(O)c2ccccc2oc1=O | i | -11% | i | -14%
COc1cc2c(NC3CCN(C(C)C)CC3)nc(N3CCCN(C)CC3)nc2cc1OCCCN(C)C | . | . | . | -1%
O=C(N/N=C/C1C(c2ccccc2)C1(Cl)Cl)c1cccc(Cl)c1 (configuration not stated) | 5.6µM* | -15% | i | 17%
CCc1nc2c(OCCC3CCCCC3)cccn2c1N(C)C(=O)c1ccc(OC)cc1 | 22µM* | -1% | i | 7%
C[C@H](CO)N1C[C@H](C)[C@@H](CN(C)S(=O)(=O)c2ccccc2)OCc2cn(nn2)CCCC1=O | i | -13% | i | -20%
C#CCOCCOCCOCCNc1nc(N2CCN(C(=O)CCCCCCCCCCNC(=O)[C@H]([C@@H](C)CC)n3cc(CCCCCN)nn3)CC2)nc(N2CCN(C(=O)CCCCCCCCCCNC(=O)[C@@H]([C@H](C)O)n3cc(C)nn3)CC2)n1 | 13µM* | ? | i | -53%
CCOc1ccccc1C(=O)OCC(=O)Nc1nnc(-c2ccccc2)o1 | i | 22µM* | ? | ?
CCCCCCCSc1nsc(N)n1 | i | 13µM* | i | -15%
O=C(NC(=S)NCc1ccccc1)c1cccc(Cl)c1 | i | 16µM* | i | 1%
COc1ccccc1NC(=O)C1CCN(C(=O)c2sc3nc[nH]c(=O)c3c2C)CC1 | i | 1% | i | .
SMILES | FUS suppressor | TDP43 rescue | Abeta rescue | aSyn rescue
CCOC(=O)c1ccc(OCC2c3cc(OC)c(OC)cc3CCN2C(=O)Cc2ccc(F)cc2)cc1 (configuration not stated) | 13µM* | 20µM* | i | 15%
O=C(CSCc1ccccc1)Nc1cc([N+](=O)[O-])ccc1F | i | 11µM* | i | 4%
COc1cc(-n2c(C)nc3cc(C(=O)N4CC(C)CC(C)C4)ccc32)cc(OC)c1OC (configuration not stated) | i | . | . | .
Cc1cc(C(=O)NNC(=S)NC(=O)/C=C/c2ccccc2Cl)n[nH]1 | 13µM* | 10% | i | 9%
COc1cccc2sc3ccc(C#CC4(O)CCCCC4)cc3c(=O)c12 | ? | 16µM* | i | -7%
Cc1nc(C)c(-c2ccc(SCC(=O)Nc3ccccc3)nn2)s1 | i | 9% | i | 1%
COc1ccc(/C(N)=N/OC(=O)CC2CCCCC2)cc1OC | ? | 22µM* | i | 1%
COc1ccc(Cn2cc(COC(=O)NCC(C)C)nn2)cc1 | i | . | . | .
